# Test results as given in the OligoGym collection.
# Biological target: TRMT1
# Experiment: pooled miR-30 sensor sort-seq; sequence = guide strand
# Settings: shRNA
# Further: reference of the scale not given here.
row,Sequence,sensor-assay potency score (higher = more potent)
1,TTGTTCTGAAGCAGCCTGCGTC,-0.663
2,TAGAAGTCAGCGCTGATGCTGA,-0.13
3,TCGTTTGCAACCACAGATCTGA,-0.44
4,TAGTCTCTGATAGTCGCTCCCG,-0.643
5,TTGAGCTGGACATTCCGGCGTA,0.567
6,TCTCTGATAGTCGCTCCCGTTT,-1.66
7,TTTGCGTGTCCTTCTCTCCTGG,0.33
8,TCTCCTGGAACCTTGATCTGGA,-0.0549
9,TCGGTGACTGTCGTCTCCTGGA,-1.21
10,TAGTACAGAGGCACGTCCGGGA,-0.101

# Biological target: TRO
# Experiment: as above
# Settings: shRNA
row,Sequence,sensor-assay potency score (higher = more potent)
1,TTCATCTTGCTAGTCTCGTGGT,0.132
2,TAGTATTAGATGCACTGCCAAA,-1.27
3,TAAAATGGCCACATCTCGCGGT,0.238
4,TTTCATCTTGCTAGTCTCGTGG,0.184
5,TTGAGCACACTGCCAAAGCTGG,-0.914
6,TTAGTAATAGTCTTTATAGGGG,-0.72
7,TACACCACTAAAGCCAGCCGTG,-1.01
8,TTGAGTGCACTGCCAAAGCTGA,-0.944
9,TAGTGCTCAGTGTACCACCAAA,-1.66
10,TTGATGGGGATCTTTGTCTGGT,-0.592
11,TTGGGTGTGTCCTTGGTCGTTC,0.127
12,TTGGTCAGCATTTGGAGTCTGG,0.322

# Biological target: TRPC4
# Experiment: as above
# Settings: shRNA
row,Sequence,sensor-assay potency score (higher = more potent)
1,TTGAGTAGAACAACCAGAGAGA,-0.452
2,TAGATGTTGAGTCTGGAGCGTG,-0.516
3,TATACTAGAGTCCTCTTCTTTT,-1.18
4,TTGACGAGCAACTTCTTCTGAA,0.0812
5,TTCTTTTGCATGTTTCTCCTTT,0.299
6,TATGAGACTATTGTCATCTCGG,0.182
7,TTCTCTGGAACTTCTCGTCTGA,-0.126
8,TATTTCTCTCAAGTGGTCCTGC,0.27
9,TTTGGTATTATAGGAACCGTGT,-0.294
10,TTGAATGGACACACTCTCTTTC,-0.228
11,TATTGTTCCAAAACTTTCTGGC,0.627
12,TAACACACATTGTTCACTGAGA,-0.436

# Biological target: TRPM3
# Experiment: as above
# Settings: shRNA
row,Sequence,sensor-assay potency score (higher = more potent)
1,TTTCTCATTCTGAAGCACGGAG,-0.126
2,TTTCTTGAGCTCATCATCGGTT,0.21
3,TTGTCTTCGAAGTTTCACCTCT,0.148
4,TTTGTCTTTCATATTGACCGAA,-0.0309
5,TTGTCTTTCATATTGACCGAAT,-0.665
6,TTGTTCTTGAACTCCAAGCTGA,-0.171
